Reference: PubChem BioAssay AID720513 (Broad Institute, 2013)
In all, about 2,100 compounds went through this assay and about 480 (23%) were called active. About 5% were inconclusive and are not listed.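 The calls were made as follows: active = fitted curve reaches 40% activation at or below the top valid concentration, in every replicate test; inconclusive = replicate tests disagree on the call; inactive = the rest, including activity in the opposite direction.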 A selection follows. Entries with a potency or affinity are not part of this list.

Assay: PGC1a acetylation increase, cellular AlphaLISA – cell-based, cherry-picked samples, set 6, dose response (AID 720513);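 also: cells made to overexpress flag tagged PGC1a plus GCN5 acetyltransferase by viral infection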
Details: U2OS PGC1a acetylation AlphaLISA, overnight, 0 = neutral, -100 = inhibitor control; series mostly up to 19.5 µM; activation (acetylation increase): at the top concentration

Compound	activation (acetylation increase)
Cc1cccc(CC2CC(=O)N(C3CCCCC3)C2=O)c1 (stereo unspecified)	-13.6% (inactive)
CCCCn1c(=O)[nH]c(=O)c2c1nc(-c1ccc(OCCC)c(OCC)c1)n2C	-10.5% (inactive)
Oc1ccc(-c2nc(-c3ccc(O)c(O)c3)cs2)cc1	17.4% (inactive)
Cc1cccc(COc2ccc(/C=C3/C(=O)N(C)C(=S)N3C)cc2)c1	-10.1% (inactive)
COc1ccc(CCN(C)C(=O)CN2C(=O)NC3(CCCc4ccccc43)C2=O)cc1OC (stereo unspecified)	2.14% (inactive)
C/C(=C\C(=O)N1CCc2ccccc21)C(=O)O	0.143% (inactive)
O=C(Nc1cccc2c1CCCC2)c1ccccc1Br	9.7% (inactive)
CC(C)(C)NCCC(O)c1cc(C(F)(F)F)nc2c(C(F)(F)F)cccc12 (stereo unspecified)	22.3% (inactive)
CCN(CC)CC#CCOC(c1ccccc1)c1ccccc1	-2.02% (inactive)
O=[N+]([O-])c1ccc(Oc2ccc(F)cc2)c2ccncc12	-22.8% (inactive)
O=C(Nc1cc(C(F)(F)F)ccc1N1CCOCC1)c1ccccc1	4.26% (inactive)
COc1ccc(Br)cc1S(=O)(=O)NCc1ccccc1	7.45% (inactive)
O=C(O)CCCC(=O)Nc1ccc(Br)cc1C(=O)O	-2.91% (inactive)
CC(C)[C@H]1COCCS(=O)(=O)N1Cc1ccccc1F	-26.2% (inactive)
C[C@H](CO)N1C[C@H](C)[C@H](CN(C)S(=O)(=O)c2ccccc2C#N)OCc2cnnn2CCCC1=O	-23.1% (inactive)
CC1CC1C(=O)N(C)CC(=O)Nc1cccc(F)c1 (stereo unspecified)	22.2% (inactive)
CCCN(C)C[C@@H]1Oc2cc(C#CC3CCCC3)ccc2S(=O)(=O)N([C@H](C)CO)C[C@@H]1C	14.2% (inactive)
CCOCCCNC(=O)c1ccccc1SC	20.7% (inactive)
Fc1cccc(CN2C[C@@H]3N[C@H](C2)[C@@H]3c2ccc(-c3cccc(F)c3)cc2)c1	-101% (inactive)
Fc1cccc(-c2ccc([C@@H]3[C@@H]4CN(Cc5nccs5)C[C@H]3N4)cc2)c1	-53.8% (inactive)
c1csc(CNc2ncnc3ccc(-c4ccoc4)cc23)c1	-26.5% (inactive)
CCS(=O)(=O)c1ccc2oc(Nc3ccccc3Br)nc2c1	-16.6% (inactive)
CCN1C(=O)CCCc2ccccc21	30.4% (inactive)

Compound	activation (acetylation increase)
O=C(NCC[C@@H]1CC[C@H](NS(=O)(=O)Cc2ccccc2)[C@H](CO)O1)C1CCC1	11.7% (inactive)
Nc1nc(Nc2ccccc2)nc2ccccc12	-18.8% (inactive)
CC(=O)c1ccc(Nc2cc(C)nc3ccc(C)cc23)cc1	-36.6% (inactive)
CN(C)CC(=O)N1CCCCN2[C@@H](CO)[C@H](c3ccc(/C=C/c4ccccc4)cc3)[C@@H]2C1	-19% (inactive)
COC(=O)c1ccc(C(=O)OC)c(NC(=O)COC(=O)CCOc2ccc(C)cc2)c1	15.7% (inactive)
Cc1ccc(NC(=O)COC(=O)COc2ccc(Cl)cc2)c([N+](=O)[O-])c1	6.12% (inactive)
Cc1cc(C)cc(OC(=O)CS(=O)c2ccc(C(F)(F)F)cc2[N+](=O)[O-])c1 (stereo unspecified)	-36.4% [at 10 µM] (inactive)
C[C@@H]1CCCCO[C@@H](CN(C)S(C)(=O)=O)[C@H](C)CN([C@@H](C)CO)C(=O)c2cc(NC(=O)c3ccccc3)ccc2O1	8.43% (inactive)
COc1nc(OCCNS(=O)(=O)c2ccc(C)cc2)nc(N(C)C)n1	4.81% (inactive)
O=C(Nc1nc(-c2ccc3ccccc3c2)cs1)c1ccc(N2C(=O)CCC2=O)cc1	-4.2% (inactive)
Cc1ccc(CC(=O)Nc2nccs2)cc1	11.1% (inactive)
C[C@H]1CN([C@@H](C)CO)C(=O)c2cc(NC(=O)Nc3cccc4ccccc34)ccc2O[C@H]1CN(C)S(=O)(=O)c1ccc(Cl)cc1	-6.46% [at 21 µM] (inactive)
N#C[C@H]1[C@H](c2ccc(C#CC3CCCC3)cc2)[C@H](CO)N1C(=O)Cc1ccccn1	-55.6% (inactive)
N#C[C@@H]1[C@@H](c2ccc(-c3ccccc3)cc2)[C@@H](CO)N1C(=O)Cc1ccncc1	-41% (inactive)
C[C@H](CO)N1C[C@H](C)[C@H](CN(C)C(=O)NC2CCCCC2)Oc2cc(C#Cc3cccc(F)c3)ccc2S1(=O)=O	-84.8% (inactive)
CS(=O)(=O)c1sc2nc(-c3cccs3)cc(-c3ccccc3)c2c1N	36.2% (inactive)
COc1ccc(C(=O)Nc2cccc(S(C)(=O)=O)c2)cc1OC	14.5% (inactive)
COc1ccc(NC(=O)c2ccc3c(c2)OCO3)cc1Cl	-10.9% (inactive)
C[C@@H]1CN([C@@H](C)CO)C(=O)c2cc(C#CCN(C)C)cnc2O[C@H]1CN(C)Cc1ccc(F)cc1	22% [at 21 µM] (inactive)
Fc1cccc(CN2C[C@@H]3N[C@H](C2)C3c2ccc(/C=C/c3ccccc3)cc2)c1 (stereo partly specified)	-94.1% (inactive)
CCOC(=O)c1oc2nc3c(cc2c1N)COC(C)(C)C3	36.1% (inactive)
C[C@H]1CN([C@@H](C)CO)C(=O)c2cc(C#CC(C)(C)O)cnc2O[C@@H]1CN(C)C(=O)C1CCC1	4.88% (inactive)
CC1CCCCN1C(=O)CN(C)S(=O)(=O)c1cccc2nsnc12 (stereo unspecified)	-12% (inactive)

Compound	activation (acetylation increase)
O=C(Nc1ccc(F)cc1)C1CCCN1S(=O)(=O)c1cccc2nsnc12 (stereo unspecified)	2.69% (inactive)
O=c1c2c3c(sc2n2cnnc2n1Cc1ccccc1)CN(Cc1ccccc1)CC3	29.5% (inactive)
COC(=O)c1[nH]c2ccc(F)cc2c1NS(=O)(=O)c1ccc(OC)cc1OC	-6.12% (inactive)
O=C(C[C@H]1CC[C@@H](NC(=O)c2ccccc2)[C@H](CO)O1)Nc1ccc(-c2ccccc2)cc1	-60.5% (inactive)
COc1ccc(CCN2C(=O)N(c3ccc(OC)cc3)C(=O)C2CC(=O)Nc2ccccc2)cc1 (stereo unspecified)	0.037% (inactive)
CC(=O)c1ccc(N2CCN(C(=O)c3ccc4nc[nH]c4c3)CC2)cc1	16.3% (inactive)
Cc1[nH]c2ccccc2c1C(=O)/C=C/c1ccccc1	-28.1% (inactive)
CSc1nsc(SC)c1NC(=O)Nc1ccccc1C	25.9% (inactive)
O=C(CN1C(=O)NC2(CCc3ccccc32)C1=O)c1ccc(Br)cc1 (stereo unspecified)	31% [at 10 µM] (inactive)
CC1CCN(S(=O)(=O)c2ccc(Oc3ccc([N+](=O)[O-])cc3)cc2)CC1	36% (inactive)
COCc1c(C(=O)Nc2cccc(S(=O)(=O)N3CCCCC3)c2)oc2ccccc12	21.3% (inactive)
COc1cccc(NC(=O)c2ccccc2-c2ccccc2C(=O)O)c1	11.2% (inactive)
CCOc1ccc(NC(=O)c2cccc3c2C(=O)N(CCOC)C3)cc1	1.21% (inactive)
Cc1c(NC(=O)COC(=O)c2ccccc2O)c(=O)n(-c2ccccc2)n1C	15.7% (inactive)
C[C@H]1CN([C@@H](C)CO)C(=O)Cc2cc(NS(C)(=O)=O)ccc2O[C@@H]1CN(C)Cc1ccc2c(c1)OCO2	1.57% (inactive)
C[C@@H]1CN([C@H](C)CO)C(=O)Cc2cc(NC(=O)Nc3ccccc3)ccc2O[C@H]1CN(C)Cc1ccccc1	5.21% [at 21 µM] (inactive)
C[C@@H]1CN([C@H](C)CO)C(=O)Cc2cc(NC(=O)Cc3ccccc3)ccc2O[C@@H]1CN(C)S(C)(=O)=O	14.9% (inactive)
C[C@H]1CN([C@@H](C)CO)C(=O)Cc2cc(NC(=O)Nc3ccccc3)ccc2O[C@@H]1CN(C)Cc1ccccc1	-36.2% (inactive)
C[C@H]1CCCCO[C@H](CN(C)Cc2ccc3c(c2)OCO3)[C@@H](C)CN([C@@H](C)CO)C(=O)c2cc(NC(=O)Nc3ccc(C(F)(F)F)cc3)ccc2O1	-95.8% (inactive)
Cc1ccccc1Cn1cnc2c(nnn2Cc2ccc(F)cc2)c1=O	-4.71% (inactive)
O=C1Nc2c(Br)cc(Br)c3cccc1c23	1.42% (inactive)
COc1ccc(-c2cnc3c(c2)C(=O)N([C@H](C)CO)C[C@H](C)[C@H](CN(C)S(=O)(=O)c2cccs2)O3)cc1	4.64% (inactive)
COc1ccc(S(=O)(=O)N(C)C[C@@H]2Oc3ncc(-c4ccccc4)cc3C(=O)N([C@H](C)CO)C[C@@H]2C)cc1	24% [at 21 µM] (inactive)

Compound	activation (acetylation increase)
C[C@@H]1CN([C@@H](C)CO)C(=O)c2cc(C#CCN(C)C)cnc2O[C@@H]1CN(C)S(=O)(=O)c1cn(C)cn1	15.9% (inactive)
C[C@H]1CN([C@@H](C)CO)C(=O)c2cc(-c3cccc(C(=O)N(C)C)c3)cnc2O[C@@H]1CN(C)S(=O)(=O)c1ccc(F)cc1	-3.94% (inactive)
O=C(C[C@H]1C[C@H]2c3cc(NC(=O)C4CCC4)ccc3O[C@H]2[C@H](CO)O1)NCc1ccc(-c2ccccc2)cc1	14% (inactive)
O=C1c2ccsc2SCCN1Cc1cccc(Cl)c1	-1.83% (inactive)
Cc1cccc(N2C(=O)C(Cl)=C(N3CCOCC3)C2=O)c1	-2.12% (inactive)
O=S(=O)(c1cccs1)N1CCCCN2[C@H](CO)[C@H](c3ccc(/C=C/c4ccccc4)cc3)[C@H]2C1	-41.3% (inactive)
O=C(NC[C@@H]1N[C@@H](CO)[C@H]1c1ccc(C2=CCCCC2)cc1)c1ccc(F)cc1	21.8% (inactive)
C[C@H](CO)N1C[C@H](C)[C@@H](CN(C)Cc2ccccc2F)Oc2ncc(Br)cc2C1=O	9.64% (inactive)
O=S(=O)(Nc1ccccc1N1CCCCC1)c1ccc(F)cc1	29.9% (inactive)
CCCN(CCC)S(=O)(=O)c1ccc(C(=O)Nc2nnc(CSC)o2)cc1	-2.17% (inactive)
Cc1noc(C)c1S(=O)(=O)Nc1ccc2c(c1)C(=O)N([C@@H](C)CO)C[C@@H](C)[C@@H](CN(C)S(=O)(=O)c1ccccc1)O2	15% (inactive)
O=S(=O)(C/C(=C/CO)S(=O)(=O)c1ccccc1)c1ccccc1	-51.6% (inactive)
CCN(C(=O)CN1CCN(c2ccccc2O)CC1)c1c(N)n(Cc2ccccc2)c(=O)[nH]c1=O	1.96% (inactive)
CO[C@H](CN(C)S(=O)(=O)c1ccc(Cl)cc1)[C@H](C)CN([C@H](C)CO)S(=O)(=O)c1cccc(Cl)c1	43.3% [at 18 µM] (inactive)
OCC1OC(Oc2c(Br)cc(Br)cc2Br)C(O)C(O)C1O (stereo unspecified)	15.7% (inactive)
CCc1ccc(C(=O)CN(C#N)c2nc(C)cc(C)n2)cc1	-61% (inactive)
COc1ccc(Cn2nnnc2CN(Cc2cc3ccc(C)cc3[nH]c2=O)C2CCCC2)cc1	-14.1% (inactive)
COc1ccccc1NS(=O)(=O)c1cc(NC(=O)c2[nH]c(C)c(C(C)=O)c2C)ccc1N1CCOCC1	38.3% (inactive)
CCCCCCNC(=O)O[C@@]12CN(S(=O)(=O)c3ccc(C)cc3)C[C@]1(O)Cn1c(=O)n(CCCCCC)c(=O)n1C2	-18.4% (inactive)
O=C(Nc1cccc(Cl)c1)Nc1ccc2c(c1)OCO2	8.19% (inactive)
O=C(O)c1cc(-c2ccc3c(c2)OCO3)nc2ccccc12	-21.2% (inactive)
COc1ccc(NC(=O)[C@H](Cc2c[nH]c3ccccc23)NC(=O)[C@@H]2Cc3ccccc3CN2)cc1	3.84% (inactive)
